Experimental findings from publication PMC6792352, “Limited Chemical Structural Diversity Found to Modulate Thyroid Hormone Receptor in the Tox21 Chemical Library” (Environmental Health Perspectives, 2019) are described below.

The test system of this test is thyroid hormone receptor (endogenous TRα and TRβ). Further details: species or system GH3-TRE-Luc (rat pituitary); GH3-TRE-Luc luciferase reporter, antagonist mode against 1 nM T3, loss of signal, qHTS.
The mark [1] stands for this setting: read-out: Average AC50 (uM) GH3-TRE-Antag, antagonist mode, 1 nM T3, no GH3 cytotoxicity hit.

Where two headings read alike, the source gives them in different places.

As usually defined, the AC50 is the concentration at which the activity in the assay is half-maximal. In the case of `OC1CCCCCCCCCCC1` [Cyclododecanol], the concentration at half-maximal activity (AC50) under setting [1] worked out at 47.7 µM.

In the case of `CC(C)CCC[C@@H](C)[C@H]1CC(=O)C2=C3CC[C@H]4C[C@@H](O)CC[C@]4(C)[C@H]3CC[C@@]21C` [Colestolone], under setting [1], the AC50 came to 7.21 µM.

Turning to `CC(C)(C)C(O)C(Oc1ccc(Cl)cc1)n1cncn1` (stereo not shown) [Triadimenol], the AC50 under setting [1] was above 90 µM.

Turning to `O=C(N[C@@H]1N=C(c2ccccc2F)c2cccc3c2N(CC3)C1=O)c1cc2ccccc2[nH]1` [N-[(3R)-1-(2-Fluorophenyl)-4-oxo-3,4,6,7-tetrahydro[1,4]diazepino[6,7,1-hi]indol-3-yl]-1H-indole-2-carboxamide], the AC50 under setting [1] came to 5.69 µM.

In the case of `C#C[C@]1(O)CC[C@H]2[C@@H]3CCC4=CC(=O)CC[C@]4(C)[C@H]3CC[C@@]21C` [Ethisterone], the AC50 under setting [1] is 7.79 µM.

Regarding `O=C(CCCN1CCC(C(=O)c2ccc(F)cc2)CC1)c1ccc(F)cc1` [Lenperone], the AC50 under setting [1] is 44.5 µM.

`COc1ccc(-c2coc3cc(O)cc(O)c3c2=O)cc1` [Biochanin A]: under setting [1], the AC50 was 67 µM.

`CO[C@H]1O[C@@H]2O[C@@]3(C)CC[C@H]4[C@H](C)CC[C@@H]([C@H]1C)[C@@]24OO3` [Artemether]: the AC50 under setting [1] was above 50 µM.

As for `CCO/N=C(\CC)C1=C(O)CC(c2c(C)cc(C)cc2C)CC1=O` (stereo not shown) [Tralkoxydim], under setting [1], the AC50 is above 90 µM.

Consider `Nc1c2c(nc3ccccc13)CCCC2` [Tacrine], for which the AC50 (read-out: Average AC50 (uM) GH3-TRE-Antag, antagonist mode, 1 nM T3, no GH3 cytotoxicity hit, Average AC50 (uM) GH3-TRE-Antag, 24 h) was 41.7 µM.
